Assay results: PubChem BioAssay (Tox21)
Records with an inconclusive call do not appear. Active and inactive are the calls of the source. Unless noted, calls come from the whole dose curve; as a rule, active = well fitted curve in the direction sought with a large enough effect in the repeat runs; inconclusive = weak or mixed curves; inactive = no such curve, though single readings can be large; an effect the other way counts as inactive or inconclusive.

Experiments:
[1] = qHTS assay for small molecule agonists of the p53 signaling pathway (AID 651631; calls by dose curve; note: nearly all actives have a fitted effect of over 15% in size)
Procedure, shortened: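 Testing took place in human colorectal HCT-116 cells with stable p53RE-driven beta-lactamase. After 16 h of compound exposure at 37 °C, a FRET substrate was added and fluorescence recorded 2 h later.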

[2] = qHTS assay for small molecules that induce genotoxicity in human embryonic kidney cells expressing luciferase-tagged ATAD5 (AID 651632); note: nearly all actives have a fitted effect of over 15% in size
Procedure, shortened: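 Quantitative HTS in HEK293T expressing luciferase-tagged ATAD5, whose levels rise upon DNA damage. Exposure ran 16 hr at 37C and 5% CO2, with luminescence read 30 min after Amplite addition at room temperature.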

[3] = qHTS assay for small molecule agonists of the p53 signaling pathway - cell viability (AID 651633; calls by dose curve; note: series mostly up to about 83 µM; nearly all actives have a fitted effect of over 30% in size)
Procedure, shortened: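 Viability counter-read: CellTiter-Glo luminescence (30 min, room temperature) in the same p53RE-bla plates. These plates had been exposed to compounds for 16 h at 37 C.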

[4] = qHTS assay for small molecules that induce genotoxicity in human embryonic kidney cells expressing luciferase-tagged ATAD5 - cell viability (AID 651634; calls by dose curve; note: nearly all actives have a fitted effect of over 25% in size)
Procedure, shortened: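 After 15.5 hr incubation with compound at 37C, 5% CO2, HEK293T ATAD5-luciferase cells received CellTiter-Fluor reagent; fluorescence intensity was quantified following 30 min at 37C.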

[5] = qHTS assay for small molecule disruptors of the mitochondrial membrane potential - cell viability (AID 720634; calls by dose curve;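 note: human HepG2 liver cancer cells; series mostly up to about 83 µM; nearly all actives have a fitted effect of over 20% in size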)
Procedure, shortened: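 ATP-based luminescent viability readout (CellTiter-Glo, 30 min, room temperature) in HepG2 cells multiplexed with the m-MPI membrane potential dye; compound exposure lasted 1 hr at 37 C.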

[6] = qHTS assay for small molecule disruptors of the mitochondrial membrane potential (AID 720635)
Procedure, shortened: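 Mitochondrial membrane potential tracked with Mito-MPS dye, red aggregates (ex 540/em 590 nm) against green monomers (ex 490/em 535 nm). Compound treatment 1 hr at 37C, dye 30 min in HepG2.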

[7] = qHTS assay to test for compound auto fluorescence at 535 nm (green) in HepG2 cells (AID 720675)
[8] = qHTS assay to test for compound auto fluorescence at 460 nm (blue) in HEK293 cells (AID 720678)
Procedure, shortened: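 Auto fluorescence in the blue band was quantified as triamterene equivalency. HEK293 cells were seeded at 2,000/well, dosed after a 4-5 hr attachment, and kept overnight at 37C before the 405/460 nm reading.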

[9] = qHTS assay to test for compound auto fluorescence at 590 nm (red) in HEK293 cells (AID 720679)
Procedure, shortened: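 Autofluorescence equivalency to Rose Bengal sodium, 540/590nm, in HEK293 cells exposed overnight to 23 nL compound per well.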

[10] = qHTS assay to test for compound auto fluorescence at 535 nm (green) in HEK293 cells (AID 720680)
[11] = qHTS assay to test for compound auto fluorescence at 460 nm (blue) in HEK293 cell free culture (AID 720681)
Procedure, shortened: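 Blue fluorescence (Ex 405/Em 460 nm, triamterene-equivalent) was read immediately after pin transfer of compound or DMSO into medium (DMEM, 10% FBS) without cells.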

[12] = qHTS assay to test for compound auto fluorescence at 535 nm (green) in HEK293 cell free culture (AID 720682)
Procedure, shortened: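 DMEM + 10% FBS, cell-free; cpd or DMSO pinned in; Ex485/Em535 read; output as fluorescein-equivalent signal.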

[13] = qHTS assay to test for compound auto fluorescence at 590 nm (red) in HEK293 cell free culture (AID 720683)
Procedure, shortened: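 Red-channel autofluorescence of compounds in culture medium (DMEM, 10% FBS), no cells, measured at 540/590 nm. Rose Bengal sodium is the reference fluorophore for equivalence.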

[14] = qHTS assay to test for compound auto fluorescence at 590 nm (red) in HepG2 cell free culture (AID 720684)
Procedure, shortened: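 No cells present: MEM + 10% FBS only. Compound pinned in, red label read (540/590 nm). Activity = fluorescence equivalent to Rose Bengal sodium.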

[15] = qHTS assay to test for compound auto fluorescence at 460 nm (blue) in HepG2 cell free culture (AID 720685)
Procedure, shortened: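 Cell-free plates of MEM plus 10% FBS received 23 nL compound or DMSO vehicle; blue-channel (405/460 nm) intensity scored against triamterene as reference fluorophore.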

[16] = qHTS assay to test for compound auto fluorescence at 535 nm (green) in HepG2 cell free culture (AID 720686)
[17] = qHTS assay to test for compound auto fluorescence at 460 nm (blue) in HepG2 cells (AID 720687)
Procedure, shortened: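 Blue-channel autofluorescence (Ex/Em 405/460 nm, triamterene-equivalent) was measured after 1 hr compound exposure at 37 C, 5% CO2. Cells were HepG2, plated overnight at 37 C in MEM plus 10% FBS.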

[18] = qHTS assay to test for compound auto fluorescence at 590 nm (red) in HepG2 cells (AID 720674)
Procedure, shortened: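 Red autofluorescence (Ex/Em 540/590 nm, Rose Bengal sodium equivalents) was measured in HepG2 cells, 2,000 per well in MEM plus 10% FBS, plated overnight at 37 C. Readings were taken 1 hr after adding 23 nL compound or DMSO, at 37 C and 5% CO2.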

[19] = target: Glucocorticoid receptor (Homo sapiens) (UniProt P04150); assay: qHTS assay to identify small molecule agonists of the glucocorticoid receptor (GR) signaling pathway (AID 720691; active = well fitted activation curve with a large enough effect in the signal ratio in the repeat runs, not every such curve was filed as active; the % refers to the signal ratio)
Chain of Glucocorticoid receptor (Homo sapiens) (P04150 whole entry, looked up): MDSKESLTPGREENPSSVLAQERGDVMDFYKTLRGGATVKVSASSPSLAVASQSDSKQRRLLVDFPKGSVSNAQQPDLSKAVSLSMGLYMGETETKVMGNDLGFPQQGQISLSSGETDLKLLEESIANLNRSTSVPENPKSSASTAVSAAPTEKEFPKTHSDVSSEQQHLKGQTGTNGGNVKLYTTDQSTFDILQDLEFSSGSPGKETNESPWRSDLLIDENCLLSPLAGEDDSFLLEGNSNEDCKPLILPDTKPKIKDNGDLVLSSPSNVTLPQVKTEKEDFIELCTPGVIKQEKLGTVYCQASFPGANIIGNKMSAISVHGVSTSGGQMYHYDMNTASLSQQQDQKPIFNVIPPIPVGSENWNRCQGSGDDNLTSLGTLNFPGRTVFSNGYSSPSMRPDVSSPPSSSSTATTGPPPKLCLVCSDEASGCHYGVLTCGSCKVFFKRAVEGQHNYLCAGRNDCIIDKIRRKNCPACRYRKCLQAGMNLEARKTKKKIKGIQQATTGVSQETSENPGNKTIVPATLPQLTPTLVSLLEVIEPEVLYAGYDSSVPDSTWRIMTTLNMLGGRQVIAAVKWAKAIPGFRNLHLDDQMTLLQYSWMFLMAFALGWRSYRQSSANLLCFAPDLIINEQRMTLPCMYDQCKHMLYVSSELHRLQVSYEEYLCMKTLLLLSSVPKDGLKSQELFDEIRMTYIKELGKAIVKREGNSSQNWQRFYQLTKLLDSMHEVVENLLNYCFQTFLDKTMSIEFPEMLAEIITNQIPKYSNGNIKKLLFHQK
Procedure, shortened: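 Cells: GR-bla HeLa, endogenous GR with stably integrated GRE-beta-lactamase reporter. Treatment 18 h, 37 C, compounds delivered in DMSO. Detection via LiveBLAzer B/G FRET substrate, 2 h RT, fluorescence intensity.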

[20] = target: Glucocorticoid receptor (Homo sapiens) (UniProt P04150); assay: qHTS assay to identify small molecule antagonists of the glucocorticoid receptor (GR) signaling pathway (AID 720692; active = well fitted inhibition curve with a large enough effect in the signal ratio in the repeat runs, not every such curve was filed as active; the % refers to the signal ratio)
Procedure, shortened: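 Quantitative HTS in antagonist format: HeLa cells expressing endogenous GR and a stably integrated GRE-bla reporter, stimulated with 5 nM dexamethasone (final) alongside test compounds for 18 h.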

Measured: Potency

O=C(Oc1ccccc1C(=O)O)c1ccccc1O
not listed: [18] | [19] | [20]
inactive: all other assays above

FC(F)(F)/C(=N\OCC1OCCO1)c1ccc(Cl)cc1
not listed: [8] | [15]
inactive: all other assays above

OC(CCN1CCCCC1)(c1ccccc1)c1ccccc1
not listed: [6] | [17] | [19] | [20]
inactive: all other assays above

CCC(O)C(C)(C)C (stereo unspecified)
not listed: [7] | [19] | [20]
inactive: all other assays above

CCCCCCCCCCCCC
inactive: all assays above

O=c1[nH]c(=O)c2ccccc2o1
not listed: [8] | [18] | [19] | [20]
inactive: all other assays above

CC(C)(c1ccc(Oc2ccc3c(c2)C(=O)OC3=O)cc1)c1ccc(Oc2ccc3c(c2)C(=O)OC3=O)cc1
not listed: [6] | [20]
inactive: all other assays above

CCOC(=O)CC(CC(=O)OCC)(OC(C)=O)C(=O)OCC
not listed: [6] | [19] | [20]
inactive: all other assays above

CCC1COC(=O)O1 (stereo unspecified)
not listed: [7] | [11] | [20]
inactive: all other assays above

CCOC(=O)CCc1ccccc1
not listed: [7] | [11] | [19] | [20]
inactive: all other assays above

CCCCCC(=O)OCC
not listed: [6] | [17] | [20]
inactive: all other assays above

Cc1ccc(S(=O)(=O)NC(=O)NC2CCCCCCC2)cc1
not listed: [8] | [11] | [18] | [20]
inactive: all other assays above

O=C(O)/C=C/c1ccccc1
not listed: [11] | [20]
inactive: all other assays above

CCCCCCCCCCC
not listed: [14]
inactive: all other assays above

C=C[C@@H](C)CCC=C(C)C
not listed: [15]
inactive: all other assays above
